LANA-H2B inh: blocks KSHV LANA binding to histone H2A/H2B | Q9QR71 | inhibition, % (concentration not given with the values) | 320,000 compounds, 0.6% hits | cell-free LANA-H2A/H2B peptide, fluorescence polarization; in the data active means inhibition mostly above about 10%, no sharp cut-off; inactive means mostly below about 6.7%
GLD-1 RNA inh: GLD-1-TGE RNA interaction inhibition (C. elegans); Q17339; purified GLD-1 + fluorescein TGE RNA, fluorescence polarization; inhibition, % at 5.96 µM; 320,000 compounds, 0.44% hits; AID 2280;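 active means percent inhibition above a per-plate cutoff, the plate mean of test compounds plus 3 SD, cut at about 30% in these data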
Yeast superoxide: caloric restriction mimetics inhibiting age-related superoxide in yeast. 330,000 compounds, 0.18% hits. S. cerevisiae aged cells, superoxide DHE fluorescence; stronger effect = lower value. superoxide response (% of plate mean), % at 10 µM;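 active means superoxide response under a set limit, about three screen SD below normal, cut at about 65% in these data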;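 further: yeast aged for seven days with compound at 30 °C before DHE staining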
Bcl-xL primary: inhibitors of human Bcl-xL | Q07817 | GST-Bcl-xL / FITC-Bim BH3 peptide fluorescence polarization | inhibition, % at 10.9 µM | 320,000 compounds, 0.7% hits | AID 2129;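 active means inhibition above the mean of all tested compounds plus 3 SD, cutoff set per campaign, cut at about 30% in these data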;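 further: inhibitors lower millipolarization by displacing the labeled peptide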
Target sequence (Q07817 whole entry, looked up): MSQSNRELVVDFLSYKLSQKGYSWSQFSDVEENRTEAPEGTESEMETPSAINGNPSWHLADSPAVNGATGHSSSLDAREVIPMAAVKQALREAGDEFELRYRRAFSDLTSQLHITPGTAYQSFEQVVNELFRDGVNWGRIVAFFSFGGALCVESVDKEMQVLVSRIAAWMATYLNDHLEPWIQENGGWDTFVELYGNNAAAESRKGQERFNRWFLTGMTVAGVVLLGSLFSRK
MEX-5 binding: C. elegans MEX-5 TCR-2 RNA binding activity; Q9XUB2; MEX-5/FITC-TCR2 RNA binding, fluorescence polarization; stronger effect = lower value; activity score (negative = inhibition of binding), % at 10 µM; 300,000 compounds, 0.38% hits; AID 1832;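 active means inhibition past about -25% in most replicates, and total fluorescence under double the plate's negative control median, limit read from the data; inconclusive means replicates evenly split on the limit, or fluorescence at least double controls; inactive means too little inhibition in most replicates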
MCL1-BIM inh: MCL1-BIM-BH3 interaction inhibition (human); Q07820; GST-MCL1 / FITC-Bim-BH3 fluorescence polarization; inhibition, % at 10.9 µM; 320,000 compounds, 0.68% hits; AID 2057;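 active means inhibition above the mean inhibition of all tested compounds plus 3 SD, set per campaign, cut at about 40% in these data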;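 further: higher means more loss of mP so more displacement of Bim peptide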
Target sequence (Q07820 whole entry, looked up): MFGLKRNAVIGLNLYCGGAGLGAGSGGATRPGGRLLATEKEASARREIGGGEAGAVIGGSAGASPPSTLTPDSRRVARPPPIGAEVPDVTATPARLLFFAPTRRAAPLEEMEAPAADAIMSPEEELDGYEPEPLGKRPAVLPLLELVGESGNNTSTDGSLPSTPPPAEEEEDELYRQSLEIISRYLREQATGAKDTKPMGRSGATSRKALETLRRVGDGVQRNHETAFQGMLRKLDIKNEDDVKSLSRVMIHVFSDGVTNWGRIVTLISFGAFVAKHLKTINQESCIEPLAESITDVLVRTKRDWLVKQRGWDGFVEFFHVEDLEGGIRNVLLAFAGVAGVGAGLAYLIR
A number is an active result; . = inactive; ? = inconclusive; / = not tested or not shown. Only some compounds are listed: those with a hit (about 1.9% of all), similar ones and a draw of the others.

SMILES	LANA-H2B inh	GLD-1 RNA inh	Yeast superoxide	Bcl-xL primary	MEX-5 binding	MCL1-BIM inh
CCN(CC(=O)Nc1ccc(OC)cc1)C(=O)CSCC(=O)Nc1ccc(C)cc1	.	.	.	.	.	.
COc1ccc(CNC(=O)c2cnc3cc(C)ccn3c2=O)cc1	.	.	.	.	-28	.
COc1cccc2nc3cc(C)c(C)cc3nc12	.	.	62.7	.	.	.
O=C(Cc1c(Cl)cccc1Cl)N1CCN(S(=O)(=O)c2cccs2)CC1	.	.	.	.	/	.
N/C(=N\OC(=O)c1ccccc1)c1ccn[nH]1	.	.	.	.	.	.
COc1ccc2[nH]c3c(c2c1)CCN1C(=O)C(CC(=O)NCc2cccc(C(F)(F)F)c2)C[C@H](C(=O)N(C(C)C)C(C)C)[C@@]31C (stereo partly specified)	/	/	.	/	/	/
O=C1C(Cl)=C(Nc2ccc3cn[nH]c3c2)C(=O)c2ccccc21	.	.	.	33	.	.
CC(=O)c1ccc(S(=O)(=O)NCCC(=O)OCC(=O)N(Cc2ccccc2)C(C)(C)C)cc1	.	.	.	.	/	.
CCCCN(CCCC)c1nc2ccccc2nc1C(C#N)C(=O)NCCCOC (stereo unspecified)	27	.	.	.	?	.
COc1ccc2[nH]c3c(c2c1)CCN1C(=O)C(CC(=O)NCCc2ccccn2)C[C@H](C(=O)N2CCCCC2)[C@@]31C (stereo partly specified)	/	/	.	/	/	/
O=C1C2C3C=CC(C3)C2C(=O)N1Nc1ccc([N+](=O)[O-])cc1[N+](=O)[O-] (stereo unspecified)	16.0	.	.	.	.	.
COc1ccc([C@@H]2CC(=O)c3c(O)cc(O[C@@H]4OC(CO[C@@H]5OC(C)[C@H](O)[C@@H](O)[C@H]5O)[C@@H](O)[C@H](O)[C@H]4O)cc3O2)cc1O (stereo partly specified)	/	.	.	/	/	/
Cc1cccc(NC(=O)COC(=O)CCc2c[nH]c3ccccc23)c1C	.	.	.	.	/	.
CCCn1ccnc1SCC(=O)Nc1c(C)n(C)n(-c2ccccc2)c1=O	.	.	.	.	/	.
COc1ccc(NC(=O)CN(C)C(=O)Cc2ccc(-c3ccccc3)cc2)cc1	.	.	.	.	/	.
COc1ccc(NC2=C(Cl)C(=O)N(c3ccccc3)C2=O)c(OC)c1	15	.	.	.	.	.
Cc1cc(-c2nn(-c3ccccc3F)cc2CN2CCC(O)CC2)c(C)s1	33.5	.	.	.	.	.
CC(C)n1ncc2c(C(=O)NCC(=O)Nc3ccccc3Br)cc(C3CC3)nc21	.	.	.	.	/	.
Cc1ccc(C)c(S(=O)(=O)Nc2ccc(C(=O)NCC(c3ccco3)N(C)C)cc2)c1 (stereo unspecified)	.	.	.	.	.	.
COc1ccc(CCN2CC(C(=O)Nc3nccs3)CC2=O)cc1OC (stereo unspecified)	.	.	.	/	/	/
Cc1ccc2c(c1)CC1(CN2C)C(=O)OC2(CCCCC2)OC1=O	.	.	.	33	.	.
CC(=O)c1c(O)cc(O)cc1CC(=O)O	.	.	.	.	-28.8	.
CCOc1ccc2[nH]cc(-c3csc(N)n3)c2c1	.	/	.	/	.	/
COc1cc2c(c(OC)c1O)C(=O)CO2	.	.	.	.	.	.
O=C(NC(=S)Nc1ccc2c(c1)OCCO2)c1ccccc1F	12.9	.	.	.	.	.
SMILES	LANA-H2B inh	GLD-1 RNA inh	Yeast superoxide	Bcl-xL primary	MEX-5 binding	MCL1-BIM inh
Nc1ccc2nc(CCCCCCc3nc4ccc(N)cc4[nH]3)[nH]c2c1	.	.	.	.	.	.
Cc1cc(C)nc(-n2ncc(C#N)c2N)n1	10.7	.	.	.	.	.
COC(=O)c1ccccc1NC1=C/C(=N\S(=O)(=O)c2ccc(C(=O)O)cc2)c2ccccc2C1=O	.	.	.	40.0	.	45.2
O=C(NNC(=O)c1cnccn1)c1cccc([N+](=O)[O-])c1	.	.	.	.	-61	.
COc1cc2c3c(c1)C1(C(=O)N3C(C)(C)C=C2C)C(C#N)=C(N)Oc2cc(C)oc(=O)c21 (stereo unspecified)	60	/	/	/	.	/
COc1ccc(S(=O)(=O)N(C)c2ccc(C(=O)NCc3ccccn3)cc2)cc1OC	.	.	.	.	.	.
Cc1cc(C(=O)N2CCCC2C(=O)O)c(C)o1 (stereo unspecified)	18	.	.	.	.	.
O=C(O)c1cccc(Nc2c([N+](=O)[O-])c(=O)oc3ccccc23)c1	.	.	63.8	.	.	.
Cc1ccc(/C=N/Nc2ncnc3nc[nH]c23)cc1	.	.	.	.	-26	.
CCC(C(=O)NC1CC(C)(C)NC(C)(C)C1)c1ccccc1 (stereo unspecified)	14	.	.	.	.	.
Cc1cccc(NC(=S)NNC(=O)c2csc3c2CCC(C)C3)c1 (stereo unspecified)	/	.	.	.	.	.
Cc1ccc2nc(-c3ccco3)c(Nc3ccccc3)n2c1	.	.	.	.	.	.
O=C(COc1ccc([N+](=O)[O-])cc1)Nc1ccc(N2CCN(C(=O)c3ccco3)CC2)cc1	28.4	.	.	.	.	.
O=C(Nc1ccc(C(=O)NC2CCCCC2)cc1)c1cccnc1	14	.	.	.	.	.
Oc1[nH]c2ccccc2c1N=NC(=S)N1CCOCC1	.	.	.	.	-41	.
CC(C)(C)C(=O)N1CCN(c2ncnc3scc(-c4ccccc4)c23)CC1	.	.	.	.	.	.
Cc1c(C(=O)Nc2ccc(F)cc2)cn2c(nc3ccccc32)c1C#N	97.0	.	.	.	.	.
O=C(Oc1ccc2cc(Br)ccc2c1)N1CCCCCC1	.	.	58	.	.	.
CC(=O)Nc1ccc(N=Cc2c(O)c(C(=O)Nc3ccccc3)cc3ccccc23)cc1	.	.	.	.	.	.
CC(C)(C)OC(=O)NCCCCC1=CC2=CC(=O)C(C)(O)C(=O)C2=CO1 (stereo unspecified)	.	.	/	.	.	.
Cc1ccccc1NS(=O)(=O)c1ccc(C(=O)NCC(c2ccco2)N(C)C)cc1 (stereo unspecified)	20	.	.	.	.	.
CN(C)c1ccc(/C=N/NC(=O)c2cnc3ccccc3c2)cc1	.	.	.	.	-43.9	.
CSc1nc(-c2ccccc2)cn1-c1ccc(NC(C)=O)cc1	36.6	.	.	.	.	.
Cc1noc(C)c1COc1ccccc1C(=O)N(C)Cc1ccc(C(C)(C)C)cc1	.	.	.	.	/	.
Cc1cccc(NC(=O)CN2C(=O)N/C(=C/c3ccc(C)o3)C2=O)c1	/	.	.	.	.	.
O=C(O)C1OC(Oc2cc3oc(-c4ccccc4)cc(=O)c3c(O)c2O)C(O)C(O)C1O (stereo unspecified)	.	.	.	.	-60.3	.
COc1cccc(C(=O)Nc2nnc(-c3ccccc3)s2)c1OC	.	.	.	.	.	.
O=C(CSc1nnc(C2CC2)n1-c1ccccc1)N1CCNC1=O	47.2	.	.	.	/	.
CCN(CC(=O)Nc1c(C(=O)OC)[nH]c2ccccc12)c1ccc2c(c1)OCO2	.	.	.	44	.	.
CCOC(=O)c1c(CSc2ccccc2)n(C)c2ccc(O)c(CN3CCOCC3)c12	18	.	.	.	.	.
